Results taken from a collection of fitness landscapes (doi:10.1126/science.1257360).
Whole data set: some 140,000 sequences, median “enrichment ratio after two sorts for PhoP signalling” near 0, cut for the highest 2% near 11. What follows is part of a selection rich in the highest values, with near analogues and random picks from the rest.

B1: PhoQ; a variant is named by its letters at X, in order, P23837 (parent)
chain: MKKLLRLFFPLSLRVRFLLATAAVVLVLSLAYGMVALIGYSVSFDKTTFRLLRGESNLFYTLAKWENNKLHVELPENIDKQSPTMTLIYDENGQLLWAQRDVPWLMKMIQPDWLKSNGFHEIEADVNDTSLLLSGDHSIQQQLQEVREDDDDAEMTHSVAVNVYPATSRMPKLTIVVVDTIPVELKSSYMVWSWFIYVLSANLLLVIPLLWVAAWWSLRPIEALAKEVRELEEHNRELLNPATTRELTSLVRNLNRLLKSERERYDKYRTTLTDLTHSLKTPLXXLQXXLRSLRSEKMSVSDAEPVMLEQISRISQQIGYYLHRASMRGGTLLSRELHPVAPLLDNLTSALNKVYQRKGVNISLDISPEISFVGEQNDFVEVMGNVLDNACKYCLEFVEISARQTDEHLYIVVEDDGPGIPLSKREVIFDRGQRVDTLRPGQGVGLAVAREITEQYEGKIVAGESMLGGARMEVIFGRQHSAPKDE

Variants of: B1
Assay: enrichment ratio after two sorts for PhoP signalling (ratio (wild type AVST 3.29)); higher = more functional
Conditions: with PhoP (E. coli)

Variant | enrichment ratio
FVHD | ≤ 0.25
WDYC | ≤ 0.25
AMPE | ≤ 0.25
AMCL | 15.7
AMCE | 67.3
AMTE | 15.1
AMCI | 14.1
AKTE | ≤ 0.25
AMCK | ≤ 0.25
AITE | ≤ 0.25
AMIE | ≤ 0.25
AMCS | 5.27
NMCL | ≤ 0.25
AMNL | 3.05
PGVP | ≤ 0.25
HSSS | ≤ 0.25
DNCF | ≤ 0.25
HRPL | ≤ 0.25
NSCR | ≤ 0.25
ILKS | ≤ 0.25
APIM | ≤ 0.25
QGSM | 9.07
AMPI | 0.985
AMPA | ≤ 0.25

Variant | enrichment ratio
AMCA | 19.4
MMHC | ≤ 0.25
GDLT | ≤ 0.25
GDNT | ≤ 0.25
NQIQ | ≤ 0.25
GDHP | 1.16
GDIQ | 17.5
GDIT | 14
GDHQ | ≤ 0.25
GNIQ | 9.19
GQIQ | 14.9
VNKQ | ≤ 0.25
GRCH | ≤ 0.25
YDLC | ≤ 0.25
IFMM | ≤ 0.25
SGFM | 5.94
CFLM | ≤ 0.25
NGLM | 13.2
TGLM | 26.9
GGLM | 2.85
HFLM | ≤ 0.25
AGLM | 6.12
SGFA | ≤ 0.25
HRLM | ≤ 0.25

Variant | enrichment ratio
HGLM | 16.4
SGLM | 17.9
RGLM | ≤ 0.25
RWIP | ≤ 0.25
VHKL | ≤ 0.25
MHLQ | ≤ 0.25
DMYA | ≤ 0.25
SEHG | ≤ 0.25
VTGQ | ≤ 0.25
YERP | ≤ 0.25
RWVH | ≤ 0.25
EIKR | ≤ 0.25
WPFI | ≤ 0.25
MTAY | 4.94
IGFA | ≤ 0.25
IGLM | 14
IGLA | ≤ 0.25
QFWE | ≤ 0.25
ANCE | 56
ANIE | ≤ 0.25
ANSE | 11.5
ANHE | ≤ 0.25
ADSE | ≤ 0.25
AKSE | ≤ 0.25

Variant | enrichment ratio
AGID | ≤ 0.25
ANHV | ≤ 0.25
ANCA | 44.6
ANPI | ≤ 0.25
TGII | ≤ 0.25
AGII | 33.2
LPYL | ≤ 0.25
MLTL | 8.8
YPKQ | ≤ 0.25
RNCE | ≤ 0.25
IICI | ≤ 0.25
MPFW | ≤ 0.25
LFPW | ≤ 0.25
RNAC | ≤ 0.25
NMMW | ≤ 0.25
QIFK | ≤ 0.25
QINA | ≤ 0.25
QQLA | ≤ 0.25
PAGS | ≤ 0.25
AIMV | 5.05
ANHF | ≤ 0.25
ANCI | 19.9
ANLC | 22.4
LNLC | ≤ 0.25

Variant | enrichment ratio
FDMV | ≤ 0.25
GNLH | 1.09
ANFA | ≤ 0.25
ADLH | 5.09
ADMV | 35.3
ANLH | 13
AHLC | ≤ 0.25
MAIR | ≤ 0.25
TWDF | ≤ 0.25
QNMP | ≤ 0.25
QKNG | ≤ 0.25
VWKN | ≤ 0.25
TWHE | ≤ 0.25
ANAW | ≤ 0.25
EGLC | ≤ 0.25
ADYV | ≤ 0.25
LNSI | ≤ 0.25
ADNS | ≤ 0.25
AIIV | 3.98
ANSI | 18
AGIV | 14.4
AGWV | ≤ 0.25
ANNS | 12.9
ADIV | 12.5

Variant | enrichment ratio
GNSI | 4.37
AGIS | 2.92
ANYR | ≤ 0.25
EFTF | ≤ 0.25
GVQP | ≤ 0.25
PEHG | ≤ 0.25
WTQP | ≤ 0.25
TWFQ | ≤ 0.25
QNLY | ≤ 0.25
KERI | ≤ 0.25
KAIG | ≤ 0.25
RCHM | ≤ 0.25
ANIS | 4.66
ANHN | ≤ 0.25
ANIV | 13.7
HKAP | ≤ 0.25
SKLM | 16.3
SKLA | 8.7
SKVA | 1.14
SKVM | 19.7
SKLF | 11
NDKA | ≤ 0.25
ITMN | ≤ 0.25
VVYG | ≤ 0.25

Variant | enrichment ratio
VHNY | ≤ 0.25
HMES | ≤ 0.25
SPNM | ≤ 0.25
AGTM | 16.2
KSTM | ≤ 0.25
YWTM | ≤ 0.25
RGTM | ≤ 0.25
GGTM | 1.63
TVNM | 13.5
TGTM | 15
FVNM | ≤ 0.25
TVTM | 16.6
SPTM | ≤ 0.25
AGTS | 7.67
DANA | ≤ 0.25
MGIR | ≤ 0.25
PYLL | ≤ 0.25
VWQC | ≤ 0.25
KPYK | ≤ 0.25
NMSK | ≤ 0.25
GWYP | ≤ 0.25
NKWL | ≤ 0.25
YWTA | ≤ 0.25
KAGY | ≤ 0.25

Variant | enrichment ratio
TAAY | 15.7
TAGY | 34.1
TAYI | 10.2
TAPY | ≤ 0.25
NAGY | ≤ 0.25
NVMG | ≤ 0.25
SYKQ | ≤ 0.25
DDMM | ≤ 0.25
FLYG | ≤ 0.25
YCDY | ≤ 0.25
PSFY | ≤ 0.25
WEWY | ≤ 0.25
VFIN | ≤ 0.25
YVGY | ≤ 0.25
HIQN | ≤ 0.25
MNVG | ≤ 0.25
MNHG | ≤ 0.25
MNWI | 6.11
MNWG | 15.6
MNWN | 15.4
TNWE | ≤ 0.25
MNWE | 17.9
MNQN | ≤ 0.25
MNIE | ≤ 0.25

Variant | enrichment ratio
TSGQ | 7.96
PQQF | ≤ 0.25
WRDC | ≤ 0.25
WALM | 6.02
YELS | 14.9
TALM | 15.3
YIGM | 0.38
YELA | ≤ 0.25
HPLM | ≤ 0.25
YILM | 12.1
KALM | ≤ 0.25
HALM | 14.3
YEWI | ≤ 0.25
HYLM | ≤ 0.25
QPLM | ≤ 0.25
SGGE | ≤ 0.25
MSWN | 8.63
TQHK | ≤ 0.25
KKLF | ≤ 0.25
HYYY | ≤ 0.25
VMNW | ≤ 0.25
NFPM | ≤ 0.25
MDYM | ≤ 0.25
TGWM | 0.965

Variant | enrichment ratio
FLTQ | ≤ 0.25
HCKA | ≤ 0.25
FSYE | ≤ 0.25
NALM | 5.51
AALM | 14.8
VALM | 16.8
VILM | 1.31
WKLM | ≤ 0.25
VLLM | 0.26
YALM | 12.7
PKLM | ≤ 0.25
AKLM | 12.4
YWLM | ≤ 0.25
RGGT | ≤ 0.25
TCHA | ≤ 0.25
ESLN | ≤ 0.25
AYSD | ≤ 0.25
WYCA | ≤ 0.25
QFWH | ≤ 0.25
FYES | ≤ 0.25
YMRA | ≤ 0.25
QDSF | ≤ 0.25
ANLM | 13.3
AHLM | 12.1

Variant | enrichment ratio
SHLM | 19.3
AILM | 5.76
SHLA | 3.56
YELM | 13.8
YELF | 0.264
AYLM | ≤ 0.25
FTLM | 8.49
YHLM | 0.877
WNLM | ≤ 0.25
SHGM | ≤ 0.25
ATSH | 10.6
RYPH | ≤ 0.25
VVLY | ≤ 0.25
VSDV | ≤ 0.25
FWLQ | ≤ 0.25
ISFK | ≤ 0.25
HFQN | ≤ 0.25
SRTQ | ≤ 0.25
KKLM | ≤ 0.25
IQLM | 3.4
AQLM | 19.4
VHLM | ≤ 0.25
HKLM | ≤ 0.25
NHLM | ≤ 0.25

Variant | enrichment ratio
TKLM | 21.3
ADLM | 12.7
FDLM | ≤ 0.25
THLM | 12.3
APLM | ≤ 0.25
FHFT | ≤ 0.25
HCCR | ≤ 0.25
PGAV | ≤ 0.25
DVEF | ≤ 0.25
FMQW | ≤ 0.25
QFLI | ≤ 0.25
NSRM | ≤ 0.25
RLVV | ≤ 0.25
PVNN | ≤ 0.25
SPNN | ≤ 0.25
TTNN | 17.8
TNMN | ≤ 0.25
TNNN | 14.7
YTNN | ≤ 0.25
TNQN | 16.8
TWNN | 0.76
ITNN | ≤ 0.25
TNEN | ≤ 0.25
KCNN | ≤ 0.25

Variant | enrichment ratio
TVNN | 12.7
MDAD | ≤ 0.25
QRKY | ≤ 0.25
NDMN | ≤ 0.25
EKIL | ≤ 0.25
PHCG | ≤ 0.25
SNES | ≤ 0.25
IPVP | ≤ 0.25
TNQH | 15
LTNN | ≤ 0.25
MNQH | ≤ 0.25
TNKH | ≤ 0.25
FDNN | ≤ 0.25
TDNN | 33.6
ISMG | 1.17
WDMF | ≤ 0.25
KSIQ | ≤ 0.25
WNCS | ≤ 0.25
